Measured values taken from the supplement of paper PMC13380429.
A number with no mark means an inactive call.

Test system: Vero E6 infected with SARS-CoV-2
Test: inhibition of SARS-CoV-2 cytopathic effect; higher = more antiviral protection, active = above 15
Settings: 48 h

Compound | inhibition of SARS-CoV-2 cytopathic effect (1 nM) [%] | inhibition of SARS-CoV-2 cytopathic effect (8.33 nM) | inhibition of SARS-CoV-2 cytopathic effect (100 nM) [%] | inhibition of SARS-CoV-2 cytopathic effect (833.33 nM) [%] | inhibition of SARS-CoV-2 cytopathic effect (10000 nM)
NCc1ccc(S(N)(=O)=O)cc1 [mafenide] | 0.46 | 1.5% | 1.54 | 2.7 | -2.32%
CCCCCCCCCC(=O)OC1(c2ccc(Cl)cc2)CCN(CCCC(=O)c2ccc(F)cc2)CC1 [haloperidol-decanoate] | 0.13 | 0.37% | -2.1 | -0.9 | -1.91%
CCCCC/C=C\C/C=C\C/C=C\CCCCC(=O)O [gamma-linolenic-acid] | -0.6 | -2.39% | -2.33 | -1.24 | -1.03%
COc1ccccc1C1(O)CCN(CCCn2c3ccccc3c3ccccc32)CC1 | 0.73 | 1.45% | 2.5 | 1.69 | 42.4% (active)
C=C(CC)C(=O)c1ccc(OCC(=O)O)c(Cl)c1Cl [etacrynic-acid] | 1.1 | 2.25% | 2.32 | 4.17 | -6.97%
CCC[C@@H]1CC2=CC(=O)CC[C@]2(C)[C@H]2CC[C@@]3(C)[C@@H](CC[C@@]3(O)CCC(=O)O)[C@H]12 | 1.5 | 15.1% (active) | 3.45 | -4.91 | 1.68%
C/N=C(/NC#N)NCCSCc1csc(NC(=N)N)n1 [tiotidine] | -3.61 | -1.47% | -1.51 | -3.05 | -1.02%
